A549 tox: Nrf2 qHTS screen for inhibitors: counterscreen for cytotoxicity. Potency, µM (titrated, usually from 46 µM), inactives show top-dose activity change, negative = cytotoxicity, usual class: inhibitors. 390,000 compounds, 0.16% hits. A549 ARE-Fluc cells, CellTiter-Fluor viability, 18-24 h; further: potency means the concentration at half of the fitted maximal effect; on the % scale 0 is the no-effect control and ±100 the full control effect
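A549 ARE-Fluc cells in 5% FBS OPTI-MEM, 5000 cells/well, rested 2 h then exposed to compounds in concentration-response for 18-24 h at 37 °C. Viability by CellTiter-Fluor fluorescence (Ex 405/Em 525) after 30 min; luciferase luminescence (BugLite, 15 min, RT) read afterwards.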
Apoferritin bind: qHTS Assay for Identification of Novel General Anesthetics; apoferritin/1-aminoanthracene competitive binding, fluorescence; Potency, µM (series often up to 77.5 µM), without a hit: at the highest dose activity change, negative = displacement, actives largely listed as inhibitors; 350,000 compounds, 0.074% hits; further: potency means the concentration at half of the fitted maximal effect; on the % scale 0 is the no-effect control and ±100 the full control effect; nearly all actives have a fitted effect of over 20% in size
Target sequence (P02791 2-175 limits assumed): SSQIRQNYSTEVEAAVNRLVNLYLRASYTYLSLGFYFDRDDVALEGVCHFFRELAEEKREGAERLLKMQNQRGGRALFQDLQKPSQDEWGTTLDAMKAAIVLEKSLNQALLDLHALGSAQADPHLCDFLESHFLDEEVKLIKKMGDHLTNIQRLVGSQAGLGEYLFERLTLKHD
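Probe: 1-aminoanthracene (50% saturated, PBS). Protein: horse-spleen apoferritin, 10 uM. Incubation: 10 min, room temperature. Detection: 380 nm excitation, 535 nm emission. Analysis: normalized response, four-parameter Hill.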
Giardia killer: Small Molecules that selectively kill Giardia lamblia: qHTS; Giardia lamblia trophozoite viability; activity change, % at 7.66 µM, hits read low; 340,000 compounds, 0.15% hits; in the data active means activity change below about -80%; inconclusive means between about -30% and that limit;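 further: parasites exposed to compound for two days anaerobically before the ATP read; on the % scale 0 is the no-effect control and ±100 the full control effect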
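Luminescence from cellular ATP indicates surviving trophozoites (100 cells/well) following 48 hrs anaerobic compound treatment at 37 deg C; signal develops 15-30 min at room temperature.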
Nrf2 ARE act: qHTS of Nrf2 Activators; AREc32 ARE-luciferase reporter (MCF7-derived line), luminescence, 24 h; Potency, µM (series often up to 46.1 µM), inactives show top-dose activation, actives largely listed as activators; 410,000 compounds, 0.31% hits; further: potency means the concentration at half of the fitted maximal effect; % of control where 0% means no effect; nearly all actives have a fitted effect of over 65% in size
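AREc32 cells carrying an ARE-driven firefly luciferase, 1000 cells/well in OPTI-MEM with 5% FBS, dosed after overnight attachment and incubated 24 hr at 37 deg C. Steady-Glo luminescence read after 30 min at RT.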
Nrf2 block: Nrf2 qHTS screen for inhibitors. A549 ARE-Fluc reporter, luciferase luminescence, 18-24 h. Potency, µM (highest dose often 46 µM), for the others: at the highest dose activity change, negative = inhibition, hits mostly inhibitors. 360,000 compounds, 2.1% hits; further: potency means the concentration at half of the fitted maximal effect; on the % scale 0 is the no-effect control and ±100 the full control effect; nearly all actives have a fitted effect of over 60% in size
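Quantitative HTS in A549 cells stably bearing an antioxidant response element-firefly luciferase construct. Inhibition of Nrf2-driven transcription was scored by luminescence after 18-24 h of compound exposure at 37 °C.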
mIDH1 inhibitor: qHTS for Inhibitors of mutant isocitrate dehydrogenase 1 (IDH1): qHTS | Isocitrate dehydrogenase [NADP] cytoplasmic (Homo sapiens), O75874 | IDH1-R132H enzyme, NADPH consumption, diaphorase/resazurin fluorescence | Potency, µM (top dose mostly 76.6 µM), for inactives: at the highest dose activity change, negative = inhibition, hits mostly inhibitors | 390,000 compounds, 0.093% hits; further: potency means the concentration at half of the fitted maximal effect; on the % scale 0 is the no-effect control and ±100 the full control effect; nearly all actives have a fitted effect of over 65% in size
Target sequence (O75874 whole entry R132H, stated change not applied): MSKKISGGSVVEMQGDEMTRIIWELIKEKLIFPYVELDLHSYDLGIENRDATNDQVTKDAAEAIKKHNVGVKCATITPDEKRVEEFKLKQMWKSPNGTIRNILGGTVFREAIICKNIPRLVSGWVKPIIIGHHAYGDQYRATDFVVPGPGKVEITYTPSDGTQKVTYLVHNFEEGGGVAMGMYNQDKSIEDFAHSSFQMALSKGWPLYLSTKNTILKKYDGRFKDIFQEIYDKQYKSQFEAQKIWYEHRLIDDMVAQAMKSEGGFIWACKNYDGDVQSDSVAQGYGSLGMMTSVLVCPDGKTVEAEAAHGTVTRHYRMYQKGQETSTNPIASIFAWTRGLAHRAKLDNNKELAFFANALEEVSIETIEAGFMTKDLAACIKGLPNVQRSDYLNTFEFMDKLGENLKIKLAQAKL
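IDH1-R132H (0.5 ug/mL) preincubated 30 min with compound, then NADPH (0.016 mM) and alpha-KG (2 mM) added; 80 min at RT, pH 7.5. Remaining NADPH coupled via diaphorase/resazurin to fluorescence (540/590 nm); concentration-response curves normalized to no-enzyme control.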
Active calls of the source: *; ? = inconclusive; / = no result given; [ ] = remark or other dose. A selection: hits, their analogues and other compounds. The true share with any hit is near 2.3%. Unless noted, the call rests on the fitted dose curve; in most records, active means well fitted curve in the direction sought with a large enough effect; inconclusive means small, poorly fitted or top-dose-only effect, or another doubt; inactive means no such curve, though single readings can be large; an effect the other way counts as inactive or inconclusive.

SMILES	A549 tox	Apoferritin bind	Giardia killer	Nrf2 ARE act	Nrf2 block	mIDH1 inhibitor
c1cc(C2CCN(Cc3nc(-c4ccc5c(c4)OCO5)no3)CC2)ccn1	-6.6%	-9.1%	-25.1	2.7%	16.4µM*	-8.1%
O=C(Nc1ccc(Cl)c(S(=O)(=O)N2CCOCC2)c1)C1CCCC1	-2.9%	/	34.2	0.7%	23.1µM*	-11.8%
O=C1C(Oc2ccccc2)C(c2cccs2)N1Cc1ccc2c(c1)OCO2 (stereo unspecified)	-6.6%	30.3%	1.6	-0.5%	-20.6%	6.1%
COc1cc(NC(=O)C2CCN(S(=O)(=O)c3c(C)noc3/C=C/c3cccs3)CC2)cc(OC)c1	-2.0%	-8.0%	/	8.3%	7.1%	-23.1%
Cc1cc2c(NC3CCCCC3)ncnc2s1	-12.4%	-5.0%	1.6	3.2%	11.6µM*	2.8%
O=C(Nc1ccccc1)c1cccc(N2C(=O)C3C4C=CC(C5CC45)C3C2=O)c1 (stereo unspecified)	-11.0%	?	-7.9	0.1%	20.6µM*	9.5%
Cn1c(=O)c2c(-c3ccc(Cl)cc3)n(Cc3ccccc3)cc2n(C)c1=O	-16.6%	?	/	-0.4%	?	0.0%
O=C(NC(Cc1c[nH]c2ccccc12)C(=O)Nc1ccc(OC(F)(F)F)cc1)c1cccs1 (stereo unspecified)	23.1µM*	-4.8%	9.1	-0.7%	?	-21.9%
CC(C)C(=O)N1CCN(c2nc(-c3ccc(Cl)cc3)cs2)CC1	-2.9%	-11.3%	-14.8	3.6%	?	5.7%
Cc1oc(-c2ccc3c(c2)OCCO3)cc1C(=O)O	-5.3%	-10.4%	-11.1	-1.2%	9.2µM*	6.0%
COc1ccc(CN(Cc2ccccc2)C(=O)c2ccncc2)cc1COc1ccc(NC(C)=O)cc1	-0.2%	/	4.6	/	?	/
COC(=O)c1cc2c(=O)c3ccccc3oc2nc1C	-0.2%	5.4%	3.0	7.94µM*	?	3.0%
COc1ccc(C2CC(c3cccs3)=NN2C(=O)CSC2=NCCS2)cc1 (stereo unspecified)	-25.7%	29.1%	-1.4	17.8%	18.4µM*	0.9%
COc1cccc(C2c3c(ncn(-c4ccccc4-c4ccccc4)c3=N)Oc3ccc4ccccc4c32)c1 (stereo unspecified)	-0.9%	/	/	/	17.9%	/
COc1ccc(C23CC4CC(CC(C4)C2)C3)cc1C(=O)NCCN(C)C	0.9%	?	-17.2	-4.1%	-13.1%	3.8%
CCC(=O)N1c2ccccc2CC1C(=O)NCCc1ccc(SC)cc1 (stereo unspecified)	1.2%	1.5%	/	-0.2%	/	7.5%
CC(=O)c1c(C)[nH]c(C(=O)OCC(=O)Nc2ccc(C)cc2[N+](=O)[O-])c1C	-17.2%	-3.0%	-15.9	8.3%	5.8µM*	-15.7%
COc1ccc(Cn2c(C(C)C)nc3sc4ccccc4c(=O)c3c2=O)cc1	?	3.3%	9.6	-0.9%	?	0.3%
Cc1sc2ncnc(N3CCC(C(=O)N(C)CC(=O)Nc4cccc(F)c4)CC3)c2c1C	/	/	/	-5.2%	/	-4.3%
CCC1(c2ccc(OC)cc2)NC(=O)N(C)C1=O (stereo unspecified)	/	-8.1%	/	/	/	/
O=C(COc1ccccc1)NNc1c2ccccc2nc2ccccc12	?	-17.0%	18.0	-0.9%	/	9.4%
COc1ccc(OC)c(-c2csc(NC(=O)Cc3ccccc3)n2)c1	-17.3%	47.2%	-1.1	2.5%	18.4µM*	0.4%
CC1=Nc2cc(C(=O)NCc3ccccc3Cl)ccc2Sc2c(C)ccc(C)c21	-12.8%	-0.3%	/	0.0%	2.2%	-4.5%
COc1ccc(NC(=O)/C=C/c2ccc(S(=O)(=O)N3CCOCC3)cc2)cc1	-1.8%	/	7.0	0.2%	-1.5%	8.4%
Nc1nc(NCc2ccc(Cl)cc2Cl)c2[nH]cnc2n1	7.0%	/	2.1	/	12.2%	/
SMILES	A549 tox	Apoferritin bind	Giardia killer	Nrf2 ARE act	Nrf2 block	mIDH1 inhibitor
CC(C)CCNC(=O)c1c[nH]c2ccc(S(=O)(=O)Nc3cccc(C(F)(F)F)c3)cc2c1=O	2.0%	?	/	0.2%	/	-7.3%
CCC(C)(C)n1nnnc1CN1CCN(c2nc3cc(OC)ccc3cc2C#N)CC1	-13.5%	?	-0.3	-0.1%	18.4µM*	0.3%
CCOc1ccc(N(CC(=O)Nc2cccc(Cl)c2)S(=O)(=O)c2c(C)noc2C)cc1	?	51.8%	?	0.2%	23.1µM*	-6.9%
O=C(NC1CCCCC1)c1ccc(CSc2nc3ccncc3n2Cc2ccccc2)cc1	-0.7%	-9.0%	/	6.8%	?	34.4%
COC(=O)c1cc(=O)n(CCc2ccc(OC)c(OC)c2)c(=Nc2ccc(F)c(Cl)c2)s1	?	-8.4%	-26.1	0.1%	23.1µM*	8.1%
CCOc1cc(C2c3c(-c4ccccc4O)n[nH]c3C(=O)N2Cc2cccnc2)ccc1O (stereo unspecified)	2.3%	-5.8%	/	3.0%	0.1%	6.8%
CN1CCN(C2CN(Cc3ccc(F)cc3)S(=O)(=O)C2)CC1 (stereo unspecified)	/	/	/	0.3%	/	/
Cc1noc(C)c1S(=O)(=O)N(CC(=O)Nc1ccc(C(F)(F)F)cc1)c1ccc(C(C)C)cc1	-13.3%	-6.8%	/	4.2%	16.4µM*	-20.1%
O=S(=O)(c1ccc(C(F)(F)F)cc1)N1CCN(c2nc(-c3ccccc3)nc3ccccc23)CC1	2.1%	/	7.2	/	-0.2%	/
Clc1cccc(Cl)c1CSc1nnc(/C=C/c2ccccc2)o1	2.1%	?	-7.2	1.3%	/	6.2%
Cc1nc2cc(-c3cccc(F)c3)nn2c(N2CCN(C(=O)c3ccco3)CC2)c1C	-1.2%	-17.4%	15.2	12.6µM*	14.0%	-10.6%
Cc1onc(-c2ccccc2Cl)c1C(=O)OCC(=O)Nc1cccc(S(=O)(=O)N2CCOCC2)c1	-7.3%	-12.1%	5.2	0.2%	18.4µM*	-6.6%
CCOc1cccc(C(=O)Nc2ccc3oc(-c4cccnc4)nc3c2)c1	-9.7%	2.4%	?	-0.1%	9.2µM*	5.9%
COc1ccc(Cl)cc1-c1nc(-c2ccncc2)no1	0.0%	4.9%	14.8	6.31µM*	?	1.6%
Cc1ccc(/C(N)=N/OC(=O)c2ccco2)cc1	0.0%	-13.2%	-3.8	24.5%	?	3.8%
CC1CC2C3CCC4=CC(=O)CCC4(C)C3CCC2(C)C1(O)C(=O)CO (stereo unspecified)	-4.5%	/	-9.3	4.3%	0.651µM*	6.9%
CCOc1ccc(S(=O)(=O)NCC(c2ccco2)S(=O)(=O)c2ccc(F)cc2)cc1 (stereo unspecified)	-2.2%	-8.0%	/	6.2%	/	-17.9%
CCCCCCn1c(C)nc2c(c1=O)c1nc3ccccc3nc1n2/N=C/c1ccco1	?	-9.8%	3.0	2.5%	23.1µM*	0.0%
Cc1ccc(S(=O)(=O)N2C[C@@H]3[C@H]4CC[C@H](C4)[C@@H]3[C@@H](C)[C@@H]2c2cn(Cc3ccccc3)c3ncccc23)cc1	-0.1%	/	-29.8	3.4%	20.6µM*	7.9%
Cc1nc(C)c(-c2ccc(SCC(=O)Nc3ccc(F)c(F)c3)nn2)s1	-12.1%	-17.8%	/	-0.1%	/	17.9%

Screening data: PubChem, National Center for Advancing Translational Sciences (NCATS)
